These results are taken from the GenesisPotency data set.

The campaign covered roughly 370,000 compounds. About 1,100 (0.3%) were called active. Another 1% or so got no clear call; they are omitted. This is one part of a sample in which actives are shown more often than they occur. Calls follow the shape of the dose curve; as a rule, active = well fitted activation curve with a large enough effect; inconclusive = small, poorly fitted or top-dose-only effect; inactive = flat fitted curve, though single readings scatter.

The experiment has as its target T1, Relaxin receptor 1, Homo sapiens (UniProt Q9HBX9).
T1 sequence (whole entry): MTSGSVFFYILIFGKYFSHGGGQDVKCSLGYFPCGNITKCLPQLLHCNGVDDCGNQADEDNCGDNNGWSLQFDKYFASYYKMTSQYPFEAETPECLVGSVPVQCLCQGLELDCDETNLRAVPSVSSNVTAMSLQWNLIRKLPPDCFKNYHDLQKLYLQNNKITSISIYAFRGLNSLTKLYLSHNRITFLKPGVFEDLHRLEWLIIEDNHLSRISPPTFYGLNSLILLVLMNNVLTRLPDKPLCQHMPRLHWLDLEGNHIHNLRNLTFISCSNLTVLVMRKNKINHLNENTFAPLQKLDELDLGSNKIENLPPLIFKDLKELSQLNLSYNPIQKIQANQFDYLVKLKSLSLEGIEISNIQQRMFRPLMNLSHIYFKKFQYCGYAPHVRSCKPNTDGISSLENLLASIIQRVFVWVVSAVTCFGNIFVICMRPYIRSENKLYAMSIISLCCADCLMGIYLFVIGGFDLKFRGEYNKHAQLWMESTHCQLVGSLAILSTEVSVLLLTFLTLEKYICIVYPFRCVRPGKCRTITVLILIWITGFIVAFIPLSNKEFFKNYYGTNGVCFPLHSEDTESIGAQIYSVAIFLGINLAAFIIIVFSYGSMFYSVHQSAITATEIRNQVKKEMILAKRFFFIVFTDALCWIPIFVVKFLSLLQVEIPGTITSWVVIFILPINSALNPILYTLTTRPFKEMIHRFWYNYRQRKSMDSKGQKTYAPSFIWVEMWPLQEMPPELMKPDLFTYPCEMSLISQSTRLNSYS
The experiment is described as follows: qHTS Assay for Agonists of the Relaxin Receptor RXFP1.
Turning to `CCCC[N+](CCCC)(CCCC)CCCC.Nc1ncnc2c1ncn2[C@@H]1O[C@H](COS(=O)(=O)[O-])[C@@H](O)[C@H]1O`, the molecule was called active.
